Inconclusive results are not listed. Entries that show only a call come without a potency. Activity calls are given as the source filed them. Unless noted, the call rests on the fitted dose curve; in most records, active means well fitted curve in the direction sought with a large enough effect; inconclusive means small, poorly fitted or top-dose-only effect, or another doubt; inactive means no such curve, though single readings can be large or run the other way.
Test system: not listed separately
Assay: qHTS Assay for Modulators of Human Peripheral Myelin Protein 22 (PMP22) Expression/Activity (AID 1967; active means well fitted curve in the direction sought with a large enough effect in the signal ratio; the % refers to the signal ratio)
Details: Cell-based PMP22 reporter, dual-color luciferase ratio, 0% = compound-free control cells, mouse Pmp22 promoter in mouse Schwann cells; series mostly up to 115 µM
Method in brief: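 Mouse MSC80 Schwann line, Pmp22 promoter–CBG68 reporter, EF-alpha–CBR internal control. 24h compound exposure, 37 °C/5% CO2, DMEM + 10% FBS. Readout: corrected green/red luminescence ratio, normalized to untreated cells; concentration-response curves fitted and classified.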

SMILES	outcome
CC(=O)SCC[N+](C)(C)C	inactive
O=C(O)c1cc(=O)c2ccccc2[nH]1	inactive
NCCCCCCCCCCN	inactive
CN1[C@@H](CC(=O)c2ccccc2)CCC[C@H]1C[C@H](O)c1ccccc1	inactive
C[C@@H](CN1CCC(Cc2ccccc2)CC1)[C@@H](O)c1ccc(O)cc1	inactive
Cc1ccc(C(=O)O[C@H](C(=O)O)[C@@H](OC(=O)c2ccc(C)cc2)C(=O)O)cc1 (tested in a mixture with another compound)	inactive
CC(C)(C)NCC(O)COc1nsnc1N1CCOCC1 (configuration not stated)	inactive
OCC1O[C@H](O)C(Cl)C(O)C1O (some centres not stated)	inactive
CN[C@H](CC(C)C)C(=O)N[C@H]1C(=O)N[C@@H](CC(N)=O)C(=O)N[C@H]2C(=O)N[C@H]3C(=O)N[C@H](C(=O)N[C@H](C(=O)O)c4cc(O)cc(O)c4-c4cc3ccc4O)[C@H](O)c3ccc(c(Cl)c3)Oc3cc2cc(c3O[C@@H]2O[C@H](CO)[C@@H](O)[C@H](O)[C@H]2O[C@H]2C[C@](C)(N)[C@H](O)[C@H](C)O2)Oc2ccc(cc2Cl)[C@H]1O	inactive
NCCCCC(=O)O	inactive
NC(=O)C(=O)O	inactive
O=C(O)CC1CCCc2ccccc2C1O (configuration not stated)	inactive
S=C(S)OC1CC2CC1C1CCCC21 (configuration not stated)	inactive
C=C/C(C)=C/[C@@]1(C)SC(=O)C(C)=C1O	inactive
CC(=O)N[C@H](C(=O)O)C(C)(C)SN=O	inactive
CC1CN(S(=O)(=O)c2cccc3cnccc23)CCN1 (configuration not stated)	inactive
CO/N=C(\C(=O)N[C@@H]1C(=O)N2C(C(=O)O)=C(COC(C)=O)CS[C@H]12)c1csc(N)n1 (stereo in doubt)	inactive

SMILES	outcome
CCCCCCCCCCCCCCCC(=O)NCC(COP(=O)([O-])OCC[N+](C)(C)C)OCC (configuration not stated)	inactive
CN(C)c1nc(N)c(C(=O)N=C(N)N)nc1Cl	inactive
N=C(N)SCCc1ccc(CCSC(=N)N)cc1	inactive
CC1(C)CCC=[N+]1[O-]	inactive
CN1CCC[C@H]1c1cccnc1	inactive
O=C(O)CNC(=O)C(CS)Cc1ccccc1 (configuration not stated)	inactive
C=CC(N)CCC(=O)O (configuration not stated)	inactive
COc1cc2c(CCNC(C)=O)c[nH]c2cc1Cl	inactive
COc1cc(C(O)CO)ccc1OS(=O)(=O)O (configuration not stated)	inactive
c1ccc(-c2ccccn2)nc1	inactive
NO	inactive
O=C(O)c1cc(=O)c2c(Cl)cc(Cl)cc2[nH]1	inactive
NCCSSCCN	inactive
O=c1[nH]c2cc([N+](=O)[O-])c([N+](=O)[O-])cc2[nH]c1=O	inactive
CN1C2CCC1CC(OC(=O)C(O)c1ccccc1)C2 (configuration not stated)	inactive
O=C(O)[C@@H]1C[C@@H](C(=O)O)N1	inactive
Cn1c(=O)c2[nH]c(-c3ccccc3)nc2n(C)c1=O	inactive

Target: Ferritin light chain (Equus caballus) (UniProt P02791)
Assay: qHTS Validation Assay for Identification of Novel General Anesthetics (AID 2323); further: potency means the concentration at half of the fitted maximal effect
Details: horse apoferritin, anesthetic-site fluorescent probe displacement; series mostly up to 76.9 µM
Method in brief: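 10 uM horse-spleen apoferritin + 1-AMA (50% saturated, PBS); cpd pin-transferred, 10 min RT. Ex 380/Em 535 nm endpoint. Activity normalized between free 1-AMA and 1-AMA/apoferritin; 4-parameter Hill fit of concentration-response.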

Chain of Ferritin light chain (Equus caballus) (P02791 2-175 limits assumed): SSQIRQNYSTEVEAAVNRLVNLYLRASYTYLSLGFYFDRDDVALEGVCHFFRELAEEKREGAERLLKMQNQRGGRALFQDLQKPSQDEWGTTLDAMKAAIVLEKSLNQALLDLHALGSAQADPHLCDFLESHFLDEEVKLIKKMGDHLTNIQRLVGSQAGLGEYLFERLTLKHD

SMILES	Potency
CC(=O)SCC[N+](C)(C)C	inactive
O=C(O)c1cc(=O)c2ccccc2[nH]1	inactive
NCCCCCCCCCCN	inactive
CN1[C@@H](CC(=O)c2ccccc2)CCC[C@H]1C[C@H](O)c1ccccc1	inactive
C[C@@H](CN1CCC(Cc2ccccc2)CC1)[C@@H](O)c1ccc(O)cc1	inactive
Cc1ccc(C(=O)O[C@H](C(=O)O)[C@@H](OC(=O)c2ccc(C)cc2)C(=O)O)cc1 (tested in a mixture with another compound)	inactive
CC(C)(C)NCC(O)COc1nsnc1N1CCOCC1 (configuration not stated)	inactive
OCC1O[C@H](O)C(Cl)C(O)C1O (some centres not stated)	inactive
CN[C@H](CC(C)C)C(=O)N[C@H]1C(=O)N[C@@H](CC(N)=O)C(=O)N[C@H]2C(=O)N[C@H]3C(=O)N[C@H](C(=O)N[C@H](C(=O)O)c4cc(O)cc(O)c4-c4cc3ccc4O)[C@H](O)c3ccc(c(Cl)c3)Oc3cc2cc(c3O[C@@H]2O[C@H](CO)[C@@H](O)[C@H](O)[C@H]2O[C@H]2C[C@](C)(N)[C@H](O)[C@H](C)O2)Oc2ccc(cc2Cl)[C@H]1O	inactive
NCCCCC(=O)O	inactive
NC(=O)C(=O)O	inactive
O=C(O)CC1CCCc2ccccc2C1O (configuration not stated)	inactive
S=C(S)OC1CC2CC1C1CCCC21 (configuration not stated)	17.8 µM (active)
C=C/C(C)=C/[C@@]1(C)SC(=O)C(C)=C1O	inactive
CC(=O)N[C@H](C(=O)O)C(C)(C)SN=O	inactive
CC1CN(S(=O)(=O)c2cccc3cnccc23)CCN1 (configuration not stated)	inactive
CO/N=C(\C(=O)N[C@@H]1C(=O)N2C(C(=O)O)=C(COC(C)=O)CS[C@H]12)c1csc(N)n1 (stereo in doubt)	inactive

SMILES	Potency
CN(C)c1nc(N)c(C(=O)N=C(N)N)nc1Cl	inactive
N=C(N)SCCc1ccc(CCSC(=N)N)cc1	inactive
CC1(C)CCC=[N+]1[O-]	inactive
CN1CCC[C@H]1c1cccnc1	inactive
O=C(O)CNC(=O)C(CS)Cc1ccccc1 (configuration not stated)	inactive
C=CC(N)CCC(=O)O (configuration not stated)	inactive
COc1cc2c(CCNC(C)=O)c[nH]c2cc1Cl	inactive
COc1cc(C(O)CO)ccc1OS(=O)(=O)O (configuration not stated)	inactive
c1ccc(-c2ccccn2)nc1	inactive
NO	inactive
O=C(O)c1cc(=O)c2c(Cl)cc(Cl)cc2[nH]1	inactive
NCCSSCCN	inactive
O=c1[nH]c2cc([N+](=O)[O-])c([N+](=O)[O-])cc2[nH]c1=O	inactive
CN1C2CCC1CC(OC(=O)C(O)c1ccccc1)C2 (configuration not stated)	inactive
O=C(O)[C@@H]1C[C@@H](C(=O)O)N1	inactive
Cn1c(=O)c2[nH]c(-c3ccccc3)nc2n(C)c1=O	inactive

Reference: PubChem BioAssay (NCATS)
